Results: the supplement of paper PMC10849652
The full data set covers some 7,900 targets. This sample favours those with a hit. About 0.6% of all pairs of compound and target were hits. Unmarked numbers belong to inactive results.

Experiments:
Experiment in all cases: log2 fold change, soluble protein after heating vs DMSO (PISA); higher = thermal stabilisation; K562 cells, 10 uM, 30 min; active = over 0.2 and 3.5 SD of the protein, either way, in both replicates (recomputed)
IRAK-1-4 Inhibitor I = compound: C1COCCN1CCN2C3=CC=CC=C3N=C2NC(=O)C4=CC(=CC=C4)[N+](=O)[O-] [IRAK-1-4 Inhibitor I]
Summary of the method: (§1)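 For each measurement, 10 μM compound was applied for 30 min to K562 cells at 2×10^6 cells/mL. Aliquots were heated for 3 min across 48°C-58°C, pooled, and extracted in PBS with 0.5% NP-40 at 4°C; the supernatant after 21,000xg for 90 min was soluble protein. This was quantified by TMTpro 16plex LC-MS/MS with channel sums equalised, and thermal stability was reported relative to control samples from duplicates, on a log2 fold-change scale.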

ibrutinib = compound: C=CC(=O)N1CCC[C@@H](n2nc(-c3ccc(Oc4ccccc4)cc3)c3c(N)ncnc32)C1 [ibrutinib]
Summary of the method: as §1

[1] = compound: CC(=O)c1cnc2ccc(-c3cc(Cl)c(O)c(Cl)c3)nc2c1N[C@H]1CC[C@H](CN(C)C)CC1
Summary of the method: as §1

ralimetinib = compound: CC(C)(C)Cn1c(N)nc2ccc(-c3[nH]c(C(C)(C)C)nc3-c3ccc(F)cc3)nc21 [ralimetinib]
Summary of the method: as §1

[2] = compound: CC(C)(O)CC(=O)NCCn1ccc2ncnc(Nc3ccc(Oc4cccc(C(F)(F)F)c4)c(Cl)c3)c21
Summary of the method: as §1

[3] = compound: CC(C)C1=C2N=C(C=C(N2N=C1)NCC3=CC=CC=C3)NCCCCCCN
Summary of the method: as §1

[4] = compound: CC(C)C[C@@H](C=O)NC(=O)[C@H](CC(C)C)NC(=O)[C@H](CC(C)C)NC(=O)OCc1ccccc1
Summary of the method: as §1

pinometostat = compound: CC(C)N(C[C@H]1O[C@@H](n2cnc3c(N)ncnc32)[C@H](O)[C@@H]1O)[C@H]1C[C@@H](CCc2nc3cc(C(C)(C)C)ccc3[nH]2)C1 [pinometostat]
Summary of the method: as §1

[5] = compound: CC1=C(C(CC(=O)N1)C2=CC=C(C=C2)C(F)(F)F)C(=O)NC3=C(C=C4C(=C3)C=NN4)F
Summary of the method: as §1

[6] = compound: CC1=C(C2=C(C=C1)C(=O)C3=CC=CC=C3N2CCCN)C
Summary of the method: as §1

[7] = compound: CC1=C(C=C(C=C1)NC(=O)C2=CC(=CC=C2)C(C)(C)C#N)NC3=CC4=C(C=C3)N=CN(C4=O)C
Summary of the method: as §1

[8] = compound: CC1=C(C=C(C=C1)NC(=O)C2=CC(=CC=C2)N(C)C)NC(=O)C3=CC=C(C=C3)O
Summary of the method: as §1

[9] = compound: CC1=CC=C(C=C1)SC2=C3C=C(SC3=CN=C2)C(=O)N
Summary of the method: as §1

[10] = compound: CC1=NC(=CC=C1)C2=C(N=C(N2)C(C)(C)C)C3=CC4=NC=CN=C4C=C3
Summary of the method: as §1

Nexturastat A = compound: CCCCN(Cc1ccc(C(=O)NO)cc1)C(=O)Nc1ccccc1 [Nexturastat A]
Summary of the method: as §1

vemurafenib = compound: CCCS(=O)(=O)Nc1ccc(F)c(C(=O)c2c[nH]c3ncc(-c4ccc(Cl)cc4)cc23)c1F [vemurafenib]
Summary of the method: as §1

[11] = compound: CCCS(=O)(=O)Nc1ccc(F)c(C(=O)c2c[nH]c3ncc(Cl)cc23)c1F
Summary of the method: as §1

[12] = compound: CCCc1cc(C)[nH]c(=O)c1CNC(=O)c1cc(-c2ccnc(N3CCN(C)CC3)c2)cc2c1cnn2C(C)C
Summary of the method: as §1

givinostat = compound: CCN(CC)Cc1ccc2cc(COC(=O)Nc3ccc(C(=O)NO)cc3)ccc2c1 [givinostat]
Summary of the method: as §1

barasertib = compound: CCN(CCCOc1ccc2c(Nc3cc(CC(=O)Nc4cccc(F)c4)[nH]n3)ncnc2c1)CCOP(=O)(O)O [barasertib]
Summary of the method: as §1

UniProt O95997, sequence (O95997 whole entry, looked up): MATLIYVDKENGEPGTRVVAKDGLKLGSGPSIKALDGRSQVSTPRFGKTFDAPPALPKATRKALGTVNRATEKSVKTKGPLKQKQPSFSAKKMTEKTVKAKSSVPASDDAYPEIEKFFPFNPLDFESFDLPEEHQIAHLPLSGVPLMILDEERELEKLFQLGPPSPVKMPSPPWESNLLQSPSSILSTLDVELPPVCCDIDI
UniProt P19174, sequence (P19174 whole entry, looked up): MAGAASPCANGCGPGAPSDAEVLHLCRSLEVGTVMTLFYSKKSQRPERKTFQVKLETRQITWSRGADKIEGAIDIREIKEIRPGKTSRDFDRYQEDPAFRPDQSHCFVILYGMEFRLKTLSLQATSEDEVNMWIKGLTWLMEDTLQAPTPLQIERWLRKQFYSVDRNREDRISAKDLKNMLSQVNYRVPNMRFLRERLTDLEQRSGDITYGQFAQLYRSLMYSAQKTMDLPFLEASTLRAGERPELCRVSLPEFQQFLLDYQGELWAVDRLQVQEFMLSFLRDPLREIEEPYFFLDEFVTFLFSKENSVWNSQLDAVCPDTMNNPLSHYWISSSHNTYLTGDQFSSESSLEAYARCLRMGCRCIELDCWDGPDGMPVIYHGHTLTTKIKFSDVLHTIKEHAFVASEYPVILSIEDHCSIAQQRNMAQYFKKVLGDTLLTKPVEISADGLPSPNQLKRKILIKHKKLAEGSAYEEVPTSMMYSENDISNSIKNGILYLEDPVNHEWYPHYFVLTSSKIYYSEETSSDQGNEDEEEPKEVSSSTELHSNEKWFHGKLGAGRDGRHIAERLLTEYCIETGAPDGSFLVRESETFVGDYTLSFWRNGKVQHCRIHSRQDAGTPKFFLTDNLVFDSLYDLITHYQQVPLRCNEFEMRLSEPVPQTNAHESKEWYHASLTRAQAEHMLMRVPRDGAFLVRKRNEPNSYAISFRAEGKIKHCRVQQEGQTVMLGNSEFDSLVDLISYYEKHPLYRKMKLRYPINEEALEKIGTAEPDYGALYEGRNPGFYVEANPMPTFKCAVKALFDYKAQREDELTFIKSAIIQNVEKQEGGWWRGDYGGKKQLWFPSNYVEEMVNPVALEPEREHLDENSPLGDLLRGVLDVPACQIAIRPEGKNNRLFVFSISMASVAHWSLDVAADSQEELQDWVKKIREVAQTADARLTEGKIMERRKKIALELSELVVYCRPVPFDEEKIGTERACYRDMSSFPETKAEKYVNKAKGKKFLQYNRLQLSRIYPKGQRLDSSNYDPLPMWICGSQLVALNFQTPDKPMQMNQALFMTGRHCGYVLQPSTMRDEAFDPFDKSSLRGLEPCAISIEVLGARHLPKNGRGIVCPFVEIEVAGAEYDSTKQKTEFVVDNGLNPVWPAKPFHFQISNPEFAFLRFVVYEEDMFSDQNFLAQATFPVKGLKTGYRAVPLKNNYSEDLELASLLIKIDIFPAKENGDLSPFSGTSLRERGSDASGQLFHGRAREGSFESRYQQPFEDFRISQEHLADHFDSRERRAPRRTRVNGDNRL
UniProt Q13356, sequence (Q13356 whole entry, looked up): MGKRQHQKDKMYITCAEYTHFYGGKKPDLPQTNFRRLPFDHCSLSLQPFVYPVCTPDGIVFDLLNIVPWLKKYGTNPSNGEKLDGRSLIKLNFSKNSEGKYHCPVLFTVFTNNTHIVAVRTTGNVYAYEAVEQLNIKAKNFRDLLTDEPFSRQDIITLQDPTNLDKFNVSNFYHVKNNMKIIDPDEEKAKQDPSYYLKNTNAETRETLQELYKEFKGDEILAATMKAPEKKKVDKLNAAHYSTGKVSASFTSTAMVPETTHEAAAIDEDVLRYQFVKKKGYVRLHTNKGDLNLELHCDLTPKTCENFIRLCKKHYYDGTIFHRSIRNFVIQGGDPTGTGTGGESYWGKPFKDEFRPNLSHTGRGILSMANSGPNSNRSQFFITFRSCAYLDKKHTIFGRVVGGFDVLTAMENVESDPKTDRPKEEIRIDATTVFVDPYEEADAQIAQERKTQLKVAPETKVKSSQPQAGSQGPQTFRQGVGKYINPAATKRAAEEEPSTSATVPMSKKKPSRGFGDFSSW
UniProt O00232, sequence (O00232 whole entry, looked up): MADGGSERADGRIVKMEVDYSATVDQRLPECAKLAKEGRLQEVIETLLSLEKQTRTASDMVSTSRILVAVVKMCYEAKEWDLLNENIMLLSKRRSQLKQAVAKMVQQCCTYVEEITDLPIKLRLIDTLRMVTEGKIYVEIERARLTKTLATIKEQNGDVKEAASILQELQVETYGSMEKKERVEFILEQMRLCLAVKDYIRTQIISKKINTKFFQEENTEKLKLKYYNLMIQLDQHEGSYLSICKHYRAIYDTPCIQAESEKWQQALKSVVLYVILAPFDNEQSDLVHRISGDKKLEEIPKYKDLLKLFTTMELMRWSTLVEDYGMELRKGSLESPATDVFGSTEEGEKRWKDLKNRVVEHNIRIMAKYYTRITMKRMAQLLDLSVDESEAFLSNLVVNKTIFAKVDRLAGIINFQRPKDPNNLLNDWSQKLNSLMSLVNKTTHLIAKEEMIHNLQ
UniProt O00628, sequence (O00628 whole entry, looked up): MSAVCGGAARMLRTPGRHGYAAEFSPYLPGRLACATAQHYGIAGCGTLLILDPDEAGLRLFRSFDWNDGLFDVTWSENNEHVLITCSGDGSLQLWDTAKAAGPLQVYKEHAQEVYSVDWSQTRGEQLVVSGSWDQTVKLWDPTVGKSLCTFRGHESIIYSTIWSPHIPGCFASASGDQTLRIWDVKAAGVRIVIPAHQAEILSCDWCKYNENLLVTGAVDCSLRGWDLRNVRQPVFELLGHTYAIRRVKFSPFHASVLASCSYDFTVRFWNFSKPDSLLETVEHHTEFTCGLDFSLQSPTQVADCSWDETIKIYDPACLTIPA

| Target | log2 fold change (IRAK-1-4 Inhibitor I) | log2 fold change (ibrutinib) | log2 fold change [1] | log2 fold change (ralimetinib) | log2 fold change [2] | log2 fold change [3] | log2 fold change [4] | log2 fold change (pinometostat) | log2 fold change [5] | log2 fold change [6] | log2 fold change [7] | log2 fold change [8] | log2 fold change [9] | log2 fold change [10] | log2 fold change (Nexturastat A) | log2 fold change (vemurafenib) | log2 fold change [11] | log2 fold change [12] | log2 fold change (givinostat) | log2 fold change (barasertib) |
| --- | --- | --- | --- | --- | --- | --- | --- | --- | --- | --- | --- | --- | --- | --- | --- | --- | --- | --- | --- | --- |
| POLR2B (UniProt P30876) | -0.095 | -0.002 | 0.262 (active) | 0.066 | -0.047 | 0.08 | 0.03 | 0.037 | -0.031 | 0.03 | 0.009 | -0.044 | 0.041 | 0.016 | 0.054 | 0.006 | 0.041 | 0.005 | -0.005 | 0.008 |
| PEX7 (UniProt O00628) | 0.03 | -0.092 | -0.106 | -0.064 | -0.057 | -0.006 | 0.003 | -0.034 | 0.025 | 0.033 | 0.061 | -0.011 | 0.025 | -0.066 | -0.041 | -0.049 | 0.007 | -0.035 | -0.107 | -0.089 |
| PSMD12 (UniProt O00232) | -0.055 | -0.022 | 0.03 | 0.004 | -0.01 | 0 | -0.251 (active) | 0.03 | 0.007 | 0.015 | 0.066 | -0.004 | -0.005 | -0.011 | 0.047 | -0.031 | 0.009 | 0.052 | -0.002 | -0.044 |
| PPIL2 (UniProt Q13356) | -0.097 | -0.048 | -0.077 | 0 | -0.081 | -0.044 | 0.096 | -0.063 | -0.043 | 0.062 | 0.005 | -0.084 | 0.04 | 0.023 | -0.059 | 0.113 | 0.123 | 0.016 | 0.123 | 0.073 |
| PRKCG (UniProt P05129) | 0.025 | -0.024 | -0.351 | 0.049 | -0.099 | -0.097 | 0.055 | 0.054 | 0.037 | 0.028 | 0.085 | -0.117 | -0.058 | 0.021 | -0.08 | -0.041 | 0.034 | 0.019 | -0.316 | -0.094 |
| PTTG1 (UniProt O95997) | -0.026 | -0.017 | 0.057 | -0.069 | -0.03 | -0.002 | 0.393 (active) | 0.036 | 0.055 | -0.084 | 0.007 | -0.353 | 0.02 | -0.077 | 0.098 | -0.081 | -0.045 | -0.021 | 0.068 | 0.023 |
| POLR2C (UniProt P19387) | -0.041 | -0.025 | 0.227 | 0.102 | 0.003 | 0.058 | 0.042 | 0.065 | -0.016 | -0.025 | -0.097 | -0.058 | 0.038 | -0.011 | 0.126 | 0.021 | 0.066 | -0.005 | 0.042 | 0.022 |
| PLCG1 isoform 2 (UniProt P19174) | -0.079 | 0.03 | 0.041 | -0.042 | -0.362 (active) | -0.23 | 0.007 | 0.069 | 0.023 | -0.027 | 0.045 | -0.011 | 0.039 | -0.012 | 0.019 | 0.003 | 0.079 | -0.019 | -0.013 | 0.031 |
